Assay results published in PubChem BioAssay.
Activity calls are given as the source filed them.

How the values were obtained:
[1] = test system: XIP peptide (Xip251-270) binding; experiment: XIP fragment 251-270 binding compounds – biochemical, small-molecule microarray, fluorescence 635/667 nm, 0.1 µg/mL protein, primary screen (AID 1182); conditions: fluorescent protein binding, 635 nm, higher = more signal, called active from +8 up or from −8 down
XIP peptide (Xip251-270) = experiment: compounds binding XIP fragment 251-270 – biochemical, small-molecule microarray, fluorescence 635/667 nm, 0.5 µg/mL protein, primary screen (AID 1183); conditions: fluorescence 635 nm, higher = more signal
[2] = blood-stage malaria parasite viability loss – strain 3D7, DAPI fluorescence, 100 nL, primary screen (AID 1184);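 note: parasites grown inside human red blood cells in medium with human serum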; conditions: P. falciparum 3D7 growth, 3 d, higher = more signal
[3] = molecular target: Homeobox protein Hox-A13 (Mus musculus) (UniProt Q62424); experiment: disruptors of Hoxa13 oligonucleotide interaction – biochemical, fluorescence polarization, labeled oligonucleotide, primary screen (AID 1185); conditions: Hoxa13:DNA binding, 15 min, higher = more signal, called active from +8 up or from −8 down
Homeobox protein Hox-A13 (Mus musculus), sequence (Q62424 whole entry, looked up): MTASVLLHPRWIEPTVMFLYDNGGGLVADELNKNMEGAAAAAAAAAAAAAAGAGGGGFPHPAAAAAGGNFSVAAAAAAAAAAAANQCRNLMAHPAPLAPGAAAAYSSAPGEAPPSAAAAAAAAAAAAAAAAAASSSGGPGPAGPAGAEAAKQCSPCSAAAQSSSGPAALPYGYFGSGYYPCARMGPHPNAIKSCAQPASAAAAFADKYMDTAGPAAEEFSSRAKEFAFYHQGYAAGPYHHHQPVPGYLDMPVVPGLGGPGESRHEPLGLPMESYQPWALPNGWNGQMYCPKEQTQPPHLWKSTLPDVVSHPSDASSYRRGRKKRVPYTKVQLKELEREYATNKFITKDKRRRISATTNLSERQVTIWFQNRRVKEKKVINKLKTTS

SMILES	composite z-score [1]	composite z-score (XIP peptide (Xip251-270))	z-score [2]	z-score [3]
O=C1[C@H]2[C@H]3[C@H](O)[C@H](O)CC(=NOC[C@@H](O)COCc4ccco4)[C@@H]3CC[C@H]2C(=O)N1c1cccc(Oc2ccccc2)c1	0.2 (inactive)	-0.344	0.48	-5.57 (inactive)
O=C(NN=C1C[C@@H](O)[C@@H](O)[C@@H]2[C@@H]3C(=O)N(Cc4ccc5c(c4)OCO5)C(=O)[C@@H]3CC[C@@H]12)OCc1ccccc1	0.244 (inactive)	0.0195	-1.1	-3.09 (inactive)
CC=CC1=C(CO)[C@H](O)[C@H]2O[C@H]2[C@@H]1O	0.353 (inactive)	0.374	0.0425	-0.101 (inactive)
CCOC(=O)[C@H](Cc1ccccc1)NC(=O)CCC1CC(OC(=O)NCCc2ccc(F)cc2)CC2(CCCC(COC(=O)NCCC(C)C)O2)O1 (some centres not stated)	0.162 (inactive)	0.657	-1.66	-4.45 (inactive)
CCN1C(=O)[C@H]2[C@H]3[C@H](O)[C@H](O)CC(=NO[C@@H]4O[C@H](CO)[C@@H](O)[C@H](O)[C@H]4O)[C@H]3CC[C@H]2C1=O	-0.0195 (inactive)	0.263	-0.0716	-0.898 (inactive)
O=C1[C@H]2[C@H]3[C@H](O)[C@H](O)CC(=NO[C@@H]4O[C@H](CO)[C@@H](O)[C@H](O)[C@H]4O)[C@@H]3CC[C@H]2C(=O)N1C1CCCCC1	-0.25 (inactive)	0.0473	0.0387	0.719 (inactive)
C[C@@H]1CC[C@H]2C(=O)OC(CN3C(=O)c4ccccc4C3=O)CN2[C@H]1c1ccc(Br)cc1 (some centres not stated)	-0.212 (inactive)	0.338	0.49	-0.956 (inactive)
CCc1cc2c(nc1CC)CCN(CCC(C)=NOC[C@@H](C)[C@H](OCc1ccccc1)C(C)C)C2	-0.259 (inactive)	-0.125	0.23	-3.53 (inactive)
CO[C@H]1COC(=O)[C@H](C)COC(=O)[C@@H](OCc2ccccc2)C=C[C@@H]1C	0.277 (inactive)	-0.348	1.25	-0.571 (inactive)
COC(=O)CC=C[C@@H](C)[C@@H](C=NOC[C@@H](O)COCc1ccco1)NS(=O)(=O)c1ccc(C)cc1	0.133 (inactive)	0.239	-0.546	-3.79 (inactive)
C[C@@H]1C=CCC(=O)OC[C@H](C)C(=O)N[C@@H](Cc2ccccc2)C(=O)OC1	-0.478 (inactive)	-0.0947	-1.55	2.57 (inactive)
COC(=O)[C@H](C)NC(=O)CCC1CC(OC(=O)NCc2cccc3ccccc23)CC2(CCCC(COC(=O)NCCCN3CCCC3=O)O2)O1 (some centres not stated)	1.17 (inactive)	0.582	-0.529	-3.27 (inactive)
COC(=O)[C@H](C)NC(=O)CC=C[C@@H](C)[C@@H]1C=C[C@H](O)[C@@H](CO)O1	0.672 (inactive)	0.0241	-1.66	-0.56 (inactive)
CCOC(=O)CCN1C(=O)[C@H]2[C@H]3[C@H](O)[C@H](O)CC(=NOCC=C(C)CCC=C(C)C)[C@H]3CC[C@H]2C1=O	-0.322 (inactive)	-0.206	0.241	0.765 (inactive)
CC(=O)OC[C@H]1O[C@H](CC=NOC[C@@H](O)COCc2ccco2)C=C[C@@H]1OC(C)=O	0.084 (inactive)	0.479	0.466	-0.226 (inactive)
CCOC(=O)[C@H](CC(C)C)NC(=O)CCC1CC(OC(=O)NCCc2ccc(F)cc2)CC2(CCCC(COC(=O)NCCCN3CCCC3=O)O2)O1 (some centres not stated)	0.173 (inactive)	0.74	-1.82	-6.3 (inactive)
CON=C(C)CCN1CCCCc2nc(C)c(C)cc21	0.0459 (inactive)	0.49	1.06	-2.24 (inactive)
CCc1cc2c(nc1CC)CCN(CCC(C)=NO[C@@H]1O[C@H](COC(C)=O)[C@@H](OC(C)=O)[C@H](OC(C)=O)[C@H]1OC(C)=O)C2	2.93 (inactive)	0.719	-1.62	-4.79 (inactive)
CC(CCC(=O)OC[C@H]1O[C@H](C#Cc2ccccc2)C=C[C@@H]1Oc1ccc(C)cc1)=NOC(C)CN1CCCCc2nc(C)c(C)cc21 (some centres not stated)	-0.185 (inactive)	0.0787	-2.06	-2.02 (inactive)
CCOC(=O)[C@H](CC(C)C)NC(=O)CCC1CC(OC(=O)NCCc2ccc(F)cc2)CC2(CCCC(COC(=O)NCc3cccc4ccccc34)O2)O1 (some centres not stated)	-0.008 (inactive)	0.24	-1.48	-5.81 (inactive)
CCOC(=O)CCN1C(=O)[C@H]2[C@H]3[C@H](O)[C@H](O)CC(=NO[C@@H]4O[C@H](CO)[C@@H](O)[C@H](O)[C@H]4O)[C@H]3CC[C@H]2C1=O	0.234 (inactive)	0.405	0.209	-0.139 (inactive)
CC(C)=CCCC(C)=CCON=C1C[C@@H](O)[C@@H](O)[C@@H]2[C@@H]3C(=O)N(Cc4ccc5c(c4)OCO5)C(=O)[C@@H]3CC[C@@H]12	1.07 (inactive)	0.245	-0.526	-0.814 (inactive)

SMILES	composite z-score [1]	composite z-score (XIP peptide (Xip251-270))	z-score [2]	z-score [3]
CCCNC(=O)OC[C@H]1O[C@H](CCON=C2C[C@@H](O)[C@@H](O)[C@@H]3[C@@H]4C(=O)N(CC)C(=O)[C@@H]4CC[C@@H]23)C=C[C@@H]1Oc1ccc(OC)cc1	-0.14 (inactive)	0.696	0.497	-7.64 (inactive)
CO[C@@H](C1CCCCC1)[C@@H](C)[C@H](OCc1cccc(Br)c1)[C@@H](C)CO	-0.0994 (inactive)	-0.0791	-0.254	-4.53 (inactive)
O=C1[C@H]2[C@H]3[C@H](O)[C@H](O)CC(=NOC[C@@H](O)COCc4ccco4)[C@@H]3CC[C@H]2C(=O)N1Cc1ccc2c(c1)OCO2	-0.0588 (inactive)	0.265	1.15	0.263 (inactive)
CC(C)=NO[C@H](C)c1cn([C@@H]2COC[C@H]2O)nn1	0.496 (inactive)	0.0358	0.672	0.141 (inactive)
CC(CCN1CCc2nc(-c3ccccc3)c(-c3ccccc3)cc2C1)=NOC(C)CN1CCCc2nc(C)c(C)cc21 (configuration not stated)	0.161 (inactive)	0.558	0.5	-9.97 (active)
COC(=O)[C@H](C)NC(=O)CCC1CC(OC(=O)NCc2cccc3ccccc23)CC2(CCCC(COC(=O)NCc3ccccc3)O2)O1 (some centres not stated)	0.0457 (inactive)	0.461	-2.02	-1.39 (inactive)
CCN1C(=O)[C@H]2[C@H]3[C@H](O)[C@H](O)CC(=NOC[C@@H](O)[C@H]4O[C@@H]5OC(C)(C)O[C@@H]5[C@H]4O)[C@@H]3CC[C@H]2C1=O	-0.0371 (inactive)	0.33	0.663	0.303 (inactive)
COC(=O)[C@H](C)NC(=O)CCC1CC(OC(=O)NCc2cccc3ccccc23)CC2(CCCC(COC(=O)NCc3cccc(C(F)(F)F)c3)O2)O1 (some centres not stated)	-0.179 (inactive)	0.128	-1.74	-4.97 (inactive)
CSCC[C@@H]1NC(=O)CC=C[C@@H](C)COC(=O)[C@H](C)COC1=O	0.439 (inactive)	0.8	0.461	0.0971 (inactive)
CC(C)[C@@H](OCc1ccccc1)[C@H](C)C=NOC[C@@H](O)[C@H]1O[C@@H]2OC(C)(C)O[C@@H]2[C@H]1O	-0.12 (inactive)	0.258	-0.489	-1.24 (inactive)
CC(=O)OC[C@H]1O[C@H](CC=NOC(C)CN2CCCc3nc(C)c(C)cc32)C=C[C@@H]1OC(C)=O (some centres not stated)	1.29 (inactive)	0.618	-0.224	-6.1 (inactive)
C=CC[C@@H]1C=C[C@H](ON=C(C)CCN2CCCCc3nc(C)c(C)cc32)[C@@H](CO)O1	-0.167 (inactive)	0.143	-0.784	-4.55 (inactive)
O=C1[C@H]2[C@H]3[C@H](O)[C@H](O)CC(=NOCc4ccccc4)[C@@H]3CC[C@H]2C(=O)N1c1cccc(Oc2ccccc2)c1	0.811 (inactive)	0.123	-0.129	-1.24 (inactive)
CCOC(=O)[C@H](Cc1ccccc1)NC(=O)CCC1CC(OC(=O)NCc2cccc3ccccc23)CC2(CCCC(COC(=O)NCC3CCCCC3)O2)O1 (some centres not stated)	1.98 (inactive)	0.357	-1.69	-3.1 (inactive)
CCOC(=O)[C@H](Cc1ccccc1)NC(=O)CCC1CC(OC(=O)NCc2ccc3c(c2)OCO3)CC2(CCCC(COC(=O)NCCCN3CCCC3=O)O2)O1 (some centres not stated)	0.112 (inactive)	0.577	-1.87	-3.13 (inactive)
CC(=O)OC[C@H]1O[C@@H](ON=C(C)C)[C@H](OC(C)=O)[C@@H](OC(C)=O)[C@@H]1OC(C)=O	-0.0542 (inactive)	-0.245	0.213	-0.383 (inactive)
COC(=O)[C@@H]1CC[C@H](C)[C@@H](c2ccc(C)cc2)N1C(=O)c1ccc(C=NOC[C@@H](O)[C@H]2O[C@@H]3OC(C)(C)O[C@@H]3[C@H]2O)cc1	0.102 (inactive)	0.228	-0.209	-6.03 (inactive)
CCCNC(=O)OC[C@H]1O[C@H](CCON=C[C@@H](C)[C@H](OCc2ccccc2)C(C)C)C=C[C@@H]1Oc1ccc(OC)cc1	0.196 (inactive)	-0.267	-0.591	-3.32 (inactive)
CC(C)=NO[C@@H](C)c1cn([C@H](CO)Cc2ccccc2)nn1	-0.407 (inactive)	0.241	0.412	1.06 (inactive)
CC(CCN1CCc2nc(-c3ccccc3)c(-c3ccccc3)cc2C1)=NO[C@@H](C)c1cc(-c2c(C)cc(C)cc2C)no1	1.27 (inactive)	0.416	-1.31	0.713 (inactive)
C[C@@H]1CC[C@H]2C(=O)O[C@@H](CN=[N+]=[N-])CN2[C@H]1c1ccc(Br)cc1	0.223 (inactive)	0.688	-1.72	-0.917 (inactive)
